Laboratory results from PubChem BioAssay (Tox21).
Records with an inconclusive call do not appear. The source made the active and inactive calls. Unless noted, the call rests on the fitted dose curve; in most records, active means well fitted curve in the direction sought with a large enough effect in the repeat runs; inconclusive means weak or mixed curves; inactive means no such curve, though single readings can be large; an effect the other way counts as inactive or inconclusive.

Tests used:
[1] = A CellTox Green Cytotoxicity Assay to monitor cytotoxicity in HepG2 cells - 0 hour (AID 1224882); further: nearly all actives have a fitted effect of over 35% in size
Summary of the method: (§1)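 Fluorescent DNA-binding dye, 600 HepG2 cells/well, 5 h preincubation then compound in DMSO; same plates read at 0–40 h, 37 C.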

[2] = A CellTox Green Cytotoxicity Assay to monitor cytotoxicity in HepG2 cells - 32 hour (AID 1224883); further: nearly all actives have a fitted effect of over 50% in size; further: potency means the concentration at half of the fitted maximal effect
Summary of the method: as §1

[3] = A CellTox Green Cytotoxicity Assay to monitor cytotoxicity in HEK293 cells - 8 hour (AID 1224884); further: nearly all actives have a fitted effect of over 35% in size
Summary of the method: (§2)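 Homogeneous no-lysis format: HEK293 cell suspension mixed with CellTox Green reagent, seeded, incubated 5 h at 37 C/5% CO2, then dosed by pintool with compound in DMSO.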

[4] = qHTS RealTime-Glo MT Cell Viability Assay in HepG2 cells - 16 hour (AID 1224885); further: nearly all actives have a fitted effect of over 50% in size
Summary of the method: (§3)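 Cells + NanoLuc/prosubstrate dispensed (600 cells/well) → 5 h at 37 C/5% CO2 → compounds in DMSO transferred → 40 h incubation at 37 C, luminescence read at 0, 8, 16, 24, 32, 40 h.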

[5] = qHTS RealTime-Glo MT Cell Viability Assay in HEK293 cells - 24 hour (AID 1224886); further: top concentration of the series differs between compounds; nearly all actives have a fitted effect of over 50% in size
Summary of the method: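 Tox21 10K qHTS, HEK293, 600 cells/well, RealTime-Glo reagent co-dispensed with cells; 5 h preincubation, compound by pintool, 37 C, luminescence at 0–40 h.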

[6] = qHTS RealTime-Glo MT Cell Viability Assay in HEK293 cells - 8 hour (AID 1224887); further: top concentration of the series differs between compounds; nearly all actives have a fitted effect of over 50% in size
Summary of the method: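 Measured as luminescence from the same continuously cultured HEK293 wells at successive time points (0, 8, 16, 24, 32, 40 h) after compound addition. Reagent present from seeding; dosing at 5 h; incubation 37 C.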

[7] = A CellTox Green Cytotoxicity Assay to monitor cytotoxicity in HEK293 cells - 16 hour (AID 1224888); further: nearly all actives have a fitted effect of over 35% in size
Summary of the method: as §2

[8] = qHTS RealTime-Glo MT Cell Viability Assay in HepG2 cells - 0 hour (AID 1224889); further: nearly all actives have a fitted effect of over 50% in size
Summary of the method: as §3

[9] = A CellTox Green Cytotoxicity Assay to monitor cytotoxicity in HepG2 cells - 8 hour (AID 1224890); further: nearly all actives have a fitted effect of over 45% in size
Summary of the method: as §1

[10] = qHTS assay to identify small molecule antagonists of the androgen receptor (AR) signaling pathway using the MDA cell line in the presence of 0.5 nM R1881 - cell viability counter screen (AID 1259242); further: nearly all actives have a fitted effect of over 45% in size; further: potency means the concentration at half of the fitted maximal effect
Summary of the method: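 Human breast carcinoma MDA-kb2 cells, cultured without CO2, receive compounds alongside 0.5 nM (final) R1881 agonist. After 16 hr at 37C, viability is taken as live-cell protease signal.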

[11] = qHTS assay to identify small molecule HDAC inhibitors (AID 1259364); further: potency means the concentration at half of the fitted maximal effect;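 further: wild-type HCT-116 cells with endogenous class I/II HDAC activity; nearly all actives have a fitted effect of over 45% in size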
Summary of the method: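 After a 2 hr compound incubation (37C, 5% CO2), HCT-116 cells seeded at 1,500/well the day before received HDAC-Glo reagent; signal read as luminescence after 30 min at room temperature.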

[12] = qHTS assay to identify small molecule HDAC inhibitors - cell viability counter screen (AID 1259365); further: nearly all actives have a fitted effect of over 50% in size; further: potency means the concentration at half of the fitted maximal effect
Summary of the method: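 CellTiter-Glo luminescence (30 min, room temperature) reported viability after a 2 h compound exposure at 37 C. Cells: wild-type HCT-116, 1,500 per well, seeded the night before.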

[13] = qHTS assay to identify small molecule antagonists of the sonic hedgehog signaling (Shh) pathway - cell viability counter screen (AID 1259367); further: nearly all actives have a fitted effect of over 55% in size; further: potency means the concentration at half of the fitted maximal effect
Summary of the method: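 Conditioned medium drove Shh signaling in 3T3 Gli1-Luc cells exposed to compounds at 37C and 5% CO2. Viability was determined from CellTiter-Fluor fluorescence, with reagent incubated 1 hr after 23 hr of treatment.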

[14] = qHTS assay to identify small molecule agonists of the sonic hedgehog signaling (Shh) pathway (AID 1259368; calls by dose curve;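 further: NIH/3T3-derived 3T3Gli1-Luc cells carrying a stable Gli1-driven firefly luciferase reporter; series mostly up to about 92 µM; nearly all actives have a fitted effect of over 15% in size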)
Summary of the method: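 Stable NIH/3T3 Gli1-Luc reporter clone; 24 hr cpd exposure after a 4 hr settling period; luminescence endpoint.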

[15] = qHTS assay to identify small molecule antagonists of the estrogen receptor alpha (ER-alpha) signaling pathway using the BG1 cell line in the presence of 0.1 nM 17-beta-estradiol - cell viability counter screen (AID 1259241); further: nearly all actives have a fitted effect of over 40% in size; further: potency means the concentration at half of the fitted maximal effect
Summary of the method: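 Cytotoxicity counter-screen: live-cell protease activity measured by fluorescence (30 min reagent step) in the same wells. Cells were VM7Luc4E2 with endogenous ER-alpha and ERE-driven luciferase, treated 22 hr at 37C alongside 0.1 nM 17beta-estradiol final.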

[16] = target: Estrogen receptor (Homo sapiens) (UniProt P03372); test: qHTS assay to identify small molecule antagonists of the estrogen receptor alpha (ER-alpha) signaling pathway using the BG1 cell line in the presence of 0.1 nM 17-beta-estradiol (AID 1259244); further: nearly all actives have a fitted effect of over 50% in size
Estrogen receptor (Homo sapiens), sequence (P03372 whole entry, looked up): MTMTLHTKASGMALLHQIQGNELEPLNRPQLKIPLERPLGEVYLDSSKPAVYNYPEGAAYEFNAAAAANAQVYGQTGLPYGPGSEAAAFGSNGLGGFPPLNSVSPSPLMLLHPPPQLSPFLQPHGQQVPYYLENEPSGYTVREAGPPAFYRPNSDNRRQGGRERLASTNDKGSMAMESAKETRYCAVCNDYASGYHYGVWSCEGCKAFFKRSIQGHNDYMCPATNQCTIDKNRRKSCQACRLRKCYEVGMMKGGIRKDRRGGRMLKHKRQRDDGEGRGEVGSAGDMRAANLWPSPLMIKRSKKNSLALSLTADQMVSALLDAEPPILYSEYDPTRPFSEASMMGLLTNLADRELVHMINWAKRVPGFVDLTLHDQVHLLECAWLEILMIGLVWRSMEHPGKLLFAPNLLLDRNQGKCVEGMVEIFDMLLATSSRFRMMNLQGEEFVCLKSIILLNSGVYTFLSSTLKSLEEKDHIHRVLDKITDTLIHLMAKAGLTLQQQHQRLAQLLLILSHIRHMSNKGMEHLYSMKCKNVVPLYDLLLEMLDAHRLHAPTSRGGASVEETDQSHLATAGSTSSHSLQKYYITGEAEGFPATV
Summary of the method: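 Seeding of stripped-serum-adapted VM7Luc4E2 cells, 24 h attachment, compound transfer, then 0.1 nM final 17beta-estradiol; after 22 h incubation, ONE-Glo reagent and luminescence reading.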

[17] = qHTS assay to identify small molecule agonists of the sonic hedgehog signaling (Shh) pathway - cell viability counter screen (AID 1259366); further: nearly all actives have a fitted effect of over 50% in size; further: potency means the concentration at half of the fitted maximal effect
Summary of the method: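 Cytotoxicity counter screen: CellTiter-Fluor reagent added after 23 h compound exposure, then 1 h at 37C and fluorescence read. Cells were 3T3 Gli1-Luc, seeded 2,000 per well and dosed 4 h post-plating.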

[18] = qHTS assay to identify small molecule phospholipidosis (PLD) inducers (AID 1259344; active means well fitted curve in the direction sought with a large enough effect; an effect the other way counts as inactive or inconclusive)
Summary of the method: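 After 4 h attachment on collagen I, HepG2 cells were dosed with compound alongside LipidTOX Red, kept 24 h at 37 C, fixed, and imaged for lamellar phospholipid pits.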

[19] = qHTS assay to identify small molecule antagonists of the sonic hedgehog signaling (Shh) pathway (AID 1259369; calls by dose curve; further: nearly all actives have a fitted effect of over 45% in size)
Summary of the method: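 Gli1 transcriptional reporter (firefly Luc) in NIH/3T3 background, conditioned-medium activated. 24hr exposure, luminescence endpoint.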

[20] = target: Androgen receptor (Homo sapiens) (UniProt P10275); test: qHTS assay to identify small molecule antagonists of the androgen receptor (AR) signaling pathway using the MDA cell line in the presence of 0.5 nM R1881 (AID 1259243); further: nearly all actives have a fitted effect of over 50% in size
Androgen receptor (Homo sapiens), sequence (P10275 whole entry, looked up): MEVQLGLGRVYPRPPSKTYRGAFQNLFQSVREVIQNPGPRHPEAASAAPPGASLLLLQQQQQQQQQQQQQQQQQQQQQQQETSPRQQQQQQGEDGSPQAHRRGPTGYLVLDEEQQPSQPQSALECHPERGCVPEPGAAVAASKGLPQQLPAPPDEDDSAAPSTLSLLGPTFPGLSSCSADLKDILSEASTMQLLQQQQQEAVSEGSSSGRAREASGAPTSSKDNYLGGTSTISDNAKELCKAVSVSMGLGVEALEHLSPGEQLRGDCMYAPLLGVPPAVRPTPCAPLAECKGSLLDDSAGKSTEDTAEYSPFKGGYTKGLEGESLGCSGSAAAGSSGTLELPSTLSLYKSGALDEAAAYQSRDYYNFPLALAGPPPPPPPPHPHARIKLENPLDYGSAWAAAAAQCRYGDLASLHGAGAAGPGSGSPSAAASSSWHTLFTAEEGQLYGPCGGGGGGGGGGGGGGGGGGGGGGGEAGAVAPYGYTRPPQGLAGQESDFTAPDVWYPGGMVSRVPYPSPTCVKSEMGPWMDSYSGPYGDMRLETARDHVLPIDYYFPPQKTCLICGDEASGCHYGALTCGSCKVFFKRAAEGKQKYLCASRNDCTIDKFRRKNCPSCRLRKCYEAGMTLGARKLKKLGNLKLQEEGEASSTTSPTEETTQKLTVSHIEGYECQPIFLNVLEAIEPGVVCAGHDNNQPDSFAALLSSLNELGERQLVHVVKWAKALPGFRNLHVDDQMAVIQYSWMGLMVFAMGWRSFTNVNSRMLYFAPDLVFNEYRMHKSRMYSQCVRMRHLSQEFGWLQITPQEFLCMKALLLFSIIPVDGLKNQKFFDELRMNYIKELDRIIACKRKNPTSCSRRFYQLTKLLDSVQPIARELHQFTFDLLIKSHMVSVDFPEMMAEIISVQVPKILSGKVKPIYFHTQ
Summary of the method: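 Cells: MDA-kb2 (MMTV-luc). Stimulus: 0.5 nM R1881. Time: 16 hr, 37C, no CO2. Detection: ONE-Glo luminescence after 30 min at RT.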

Measured: Potency

Cc1ccc(N=Nc2c(O)c(C(=O)O)cc3ccccc23)c(S(=O)(=O)O)c1
active: [10] 11.8 µM | [13] 13.3 µM
not listed: [15] | [16] | [17] | [18] | [19] | [20]
inactive: all other assays above

CCCC(=O)Nc1ccc(O)c(C(C)=O)c1
not listed: [13] | [18] | [19] | [20]
inactive: all other assays above

O=C(O)C(S)C(S)C(=O)O (stereo unspecified)
not listed: [15] | [16] | [18] | [19] | [20]
inactive: all other assays above

OC[C@H]1O[C@@H](OCCc2ccc(O)cc2)[C@H](O)[C@@H](O)[C@@H]1O
not listed: [13] | [15] | [20]
inactive: all other assays above

O=C1OC(=O)C2C3C=CC(C3)C12 (stereo unspecified)
not listed: [16] | [18] | [20]
inactive: all other assays above

CCC(C)O (stereo unspecified)
not listed: [16] | [18] | [20]
inactive: all other assays above

C1CCCNCCC1
not listed: [16] | [18] | [19] | [20]
inactive: all other assays above

COc1ccc(C)cc1[N+](=O)[O-]
not listed: [15] | [16] | [18] | [20]
inactive: all other assays above

CCCCCCCCO[C@@H]1O[C@H](CO)[C@@H](O)[C@H](O)[C@H]1O
not listed: [13] | [18] | [19] | [20]
inactive: all other assays above

Nc1ccc(S(=O)(=O)Nc2ccccc2)cc1
not listed: [16] | [18] | [19] | [20]
inactive: all other assays above

O=C1c2ccccc2S(=O)(=O)N1CCCCN1CCN(c2ncccn2)CC1
not listed: [15] | [19] | [20]
inactive: all other assays above

CC(C)Nc1ccc(NC(C)C)c2c1C(=O)c1ccccc1C2=O
active: [2] 9.06 µM | [11] 12.7 µM | [12] 12.7 µM
not listed: [13] | [16] | [18] | [20]
inactive: all other assays above

CCn1cc(C(=O)O)c(=O)c2cnc(N3CCNCC3)nc21
not listed: [16] | [18] | [20]
inactive: all other assays above

CC1(c2ccccc2)OC(C(=O)O)=CC1=O (stereo unspecified)
not listed: [16] | [19] | [20]
inactive: all other assays above

O=[N+]([O-])c1ccc(NCCO)c(OCCO)c1
active: [15] 54.5 µM | [17] 24.4 µM | [13] 30.7 µM
not listed: [10] | [16] | [18]
inactive: all other assays above

O=C(NCCO[N+](=O)[O-])c1cccnc1
not listed: [16] | [18] | [20]
inactive: all other assays above
